# Sampled rows, rich in hits. Any-hit rate of the full collection: about 0.78%.
# PINK1 expr mod: A Quantitative High throughput Screen to Identify Chemical Modulators of PINK1 Expression; PINK1 immunofluorescence, high-content cytometry, 24 h; Potency, µM (highest dose often 76.6 µM), for the others: at the top dose activation (PINK1 increase), usual class: activators; hit rate 0.2% among 410,000; active means well fitted activation curve with a large enough effect; inconclusive means small, poorly fitted or top-dose-only effect; cell line not stated here; further: potency means the concentration at half of the fitted maximal effect; % of control where 0% means no effect; nearly all actives have a fitted effect of over 65% in size
#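 PINK1 protein level read as immunofluorescence by microplate cytometer in a fixed, stained stable cell line after 24 h exposure to five compound concentrations, with CCCP as control.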
# RXFP1 ag: qHTS Assay for Agonists of the Relaxin Receptor RXFP1; Relaxin receptor 1 (Homo sapiens), Q9HBX9; HEK293T-RXFP1 cAMP TR-FRET, 30 min; response scale: percent of porcine relaxin response, buffer zero; Potency, µM (doses to about 57.5 µM), for inactives: at the highest dose activation, hits mostly activators; hit rate 0.3% among 370,000; further: potency means the concentration at half of the fitted maximal effect; on the % scale 0 is the no-effect control and ±100 the full control effect; nearly all actives have a fitted effect of over 60% in size
# Target sequence (Q9HBX9 whole entry, looked up): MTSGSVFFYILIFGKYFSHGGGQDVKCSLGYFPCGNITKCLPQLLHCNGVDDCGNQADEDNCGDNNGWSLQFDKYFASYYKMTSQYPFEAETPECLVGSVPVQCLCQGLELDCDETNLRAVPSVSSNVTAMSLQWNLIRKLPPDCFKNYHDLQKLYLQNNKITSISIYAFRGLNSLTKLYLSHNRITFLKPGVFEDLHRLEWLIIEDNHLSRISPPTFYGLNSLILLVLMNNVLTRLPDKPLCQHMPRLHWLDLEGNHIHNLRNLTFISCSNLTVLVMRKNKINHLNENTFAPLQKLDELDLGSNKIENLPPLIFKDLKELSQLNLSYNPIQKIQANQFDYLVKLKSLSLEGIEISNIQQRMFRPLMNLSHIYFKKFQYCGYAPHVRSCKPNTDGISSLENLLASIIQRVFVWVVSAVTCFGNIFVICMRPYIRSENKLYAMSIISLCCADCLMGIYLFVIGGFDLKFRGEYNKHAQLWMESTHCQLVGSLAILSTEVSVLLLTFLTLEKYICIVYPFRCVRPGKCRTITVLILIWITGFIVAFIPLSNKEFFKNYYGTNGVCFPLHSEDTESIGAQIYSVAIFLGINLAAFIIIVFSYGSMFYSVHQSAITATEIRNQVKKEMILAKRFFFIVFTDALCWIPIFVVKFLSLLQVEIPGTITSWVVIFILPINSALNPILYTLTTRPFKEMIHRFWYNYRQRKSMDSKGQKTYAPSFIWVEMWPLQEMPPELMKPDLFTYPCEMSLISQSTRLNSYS
#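 Agonist response is measured as cAMP accumulation in an RXFP1-transfected HEK293T line under PDE4 inhibition. Values are scaled between buffer-only and 29 nM porcine relaxin, and EC50s come from standard Hill equation fits.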
# IL2 activator: qHTS of IL-2 Activators; hit rate 0.065% among 360,000; IL-2 activation reporter assay, cell-based qHTS; stimulated with anti-CD3/CD4/CD28 beads; in transgenic mouse T cells; activation, % (series mostly up to about 46 µM); in the data active means activation above about 50%; inconclusive means mostly about 30% to 49%; further: 0% is about no effect
#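 Unstimulated transgenic mouse T cells preincubated 60 min with compound, then stimulated with anti-CD3/anti-CD4-coated beads plus anti-CD28 for 18 h at 37 degrees C. IL-2 response read as EGFP and DsRed fluorescence by plate cytometry.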
# TCR act: Activators of T cell receptors: qHTS campaign | primary human leukocytes, anti-CD3, IL-2 HTRF, 48 h | 330,000 tested, under 10 active | AID 504894, 2011 | Potency, µM (highest dose often 9.22 µM), for the others: at the highest dose activation of IL-2 secretion, actives largely listed as activators; further: % of control where 0% means no effect
#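 Primary human leukocytes were stimulated with a-CD3 beads plus compounds for 48 hr without co-stimulation; secreted IL-2 was quantified by HTRF using a-IL-2-K (europium cryptate) and a-IL-2-d2, excited at 320nm with acceptor emission read at 665nm.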
# miR-21 act: qHTS Assay for Modulators of miRNAs and/orActivators of miR-21; Potency, µM (titrated, usually from 38.3 µM), for the others: at the top dose activity change, positive = activation, actives largely listed as activators; HeLa miR-21 FLuc reporter, luciferase, 48 h; 340,000 tested, under 10 active;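 further: % of control where 0% means no effect; miR-21 action dims this reporter so a rising signal means less miR-21 action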
#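 Compounds were titrated across several concentrations (up to approximately 40 uM) and incubated 48 hours with HeLa miR-21-FLuc reporter cells (miR-21 target sequence downstream of FLuc, endogenous miR-21). Readout was firefly luciferase luminescence after lytic detection reagent.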
# RXFP1 antagonist: qHTS Assay for Antagonists of the Relaxin Receptor RXFP1; Relaxin receptor 1 (Homo sapiens), Q9HBX9; HEK293-RXFP1, relaxin-stimulated cAMP HTRF, 30 min; active compounds read low; activity change, negative = inhibition, % at 57.5 µM; hit rate 0.59% among 350,000;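 active means activity change of -60% or lower, but not beyond a set lower limit; inconclusive means change between -60% and -40%, or beyond the set limit; inactive means change above -40%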; further: on the % scale 0 is the no-effect control and ±100 the full control effect
# Numbers without * were called inactive; ? = inconclusive; nt = no result given; [ ] = another dose, or the depositor's remark. Unless noted, the call rests on the fitted dose curve; in most records, active means well fitted curve in the direction sought with a large enough effect; inconclusive means small, poorly fitted or top-dose-only effect, or another doubt; inactive means no such curve, though single readings can be large; an effect the other way counts as inactive or inconclusive.
SMILES,PINK1 expr mod,RXFP1 ag,IL2 activator,TCR act,miR-21 act,RXFP1 antagonist
Nc1ncccc1OCc1cccc(C(F)(F)F)c1,0%,-1%,-2,-29%,-1%,-4
O=C(Nc1cccc(F)c1)c1c(O)c2ccccc2[nH]c1=O,1%,3%,1,nt,-29%,0
Cc1ccc(CN2CCOc3ccc(CN4CCN(CCO)CC4)cc3C2)s1,0%,nt,nt,nt,nt,nt
CC[C@H](C)NC(=O)c1ccc(Cn2c(=S)[nH]c3c([nH]c4ccc(OC)cc43)c2=O)cc1,-2%,3%,0,1%[46.1 µM],-24%,-64*
COc1ccc(-c2nc3ccccc3n2Cc2ccccc2)cc1,6%,0%,-5,-8%,-1%,-2
O=C(Cc1ccc([N+](=O)[O-])cc1)N/N=C/c1ccc([N+](=O)[O-])o1,35µM*,-1%,0,-1%,?,6
Cc1ccc(C)c(OCCC(=O)OCC(=O)N(C)c2c(N)n(Cc3ccccc3)c(=O)[nH]c2=O)c1,2%,1%,0,-3%,nt,-64*
O=C(NC1CCCCC1)c1sc(=S)n2c1[nH]c(=O)c1ccccc12,25µM*,0%,2,-8%,-1%,-2
NC(=S)c1cc2ccc(O)cc2oc1=O,4%,13µM*,1,-1%,-10%,nt
Cc1ccc(N(Cc2cccs2)C(=O)COc2cccc(C)c2)cc1,9%,2%,nt,nt,-3%,nt
O=C(c1ccc(N2CCCC2)c([N+](=O)[O-])c1)N1CCN(S(=O)(=O)c2ccc(Cl)cc2)CC1,-1%,0%,1,-12%,nt,-64*
COC(=O)c1ccccc1C(=O)NCC1Cc2cc(-c3nc(C)cnc3C)ccc2O1 (stereo not given),0%,nt,nt,nt,nt,nt
CCCS(=O)(=O)NCc1c(C)ncc2c1CCN(C(=O)c1ccc3[nH]c4c(c3c1)CCCC4)C2,3%,nt,nt,nt,nt,nt
COc1ccccc1/C=C/CN1CCCC(CO)(Cc2cccc(Cl)c2)C1 (stereo not given),-1%,1%,-4,-2%,7%,?
Cc1ccc(NS(=O)(=O)c2cc(NC(=O)c3ccc4c(c3)NC(=O)CS4)ccc2C)c(C)c1,2%,-1%,1,-8%,?,-63*
Cc1cc(C(=O)NCc2nc(-c3cccc(NC(=O)c4ccccc4)c3)oc2C)nc(C)n1,0%,nt,nt,nt,nt,nt
O=C(CCCCCNc1nc(=S)[nH]c2ccccc12)NCCC1=CCCCC1,10%,6%,0,-4%,0%,-63*
CCOC(=O)C1(Cc2cccc(OC)c2)CCN(C/C=C/c2ccc(OC)cc2)CC1,5%,0%,-2,-5%,7%,-82*
COc1cc(C(=O)Nc2ccc3oc(-c4cccnc4)nc3c2)cc(OC)c1OC,2%,-2%,-5,4%,1%,-11
O=S(=O)(Nc1ccccn1)c1ccc(-n2cccn2)cc1,0%,-3%,-1,-7%,-3%,-108*
Cn1c(=O)c2c(nc(CCC3CCCC3)n2C)n(C)c1=O,1%,nt,0,-6%,nt,5
Oc1ccccc1OCc1nc2ccccc2s1,0%[38.3 µM],-2%,-2,-1%,-57%,1
OC(c1ccccc1)(c1nc(-c2ccc3c(c2)OCO3)cs1)C(F)(F)F (stereo not given),11%,nt,0,nt,nt,nt
CCn1c(C)nc2cc(NS(=O)(=O)c3ccccc3)cc(C(=O)N3C[C@@H](C)O[C@@H](C)C3)c21,0%,nt,nt,nt,nt,nt
CCOCCCNC(=O)c1ccc(-n2c(=S)[nH]c3ccccc3c2=O)cc1,3%,-1%,1,3%,0%,-90*
SMILES,PINK1 expr mod,RXFP1 ag,IL2 activator,TCR act,miR-21 act,RXFP1 antagonist
OCCCNCc1ccc(N(c2ccccc2)c2ccccc2)cc1,-2%,0%,-1,2%,0%,-69*
O=[N+]([O-])/C=C\c1ccc(N2CCOCC2)cc1,-1%,nt,-4,-1%,nt,-16
Oc1ccc2ccccc2c1/C=N/Nc1ccccc1,6%,10%,-4,2%[46.1 µM],-28%,0
CS(=O)(=O)c1ccc(C(=O)OCC(=O)NC23CC4CC(CC(C4)C2)C3)cc1[N+](=O)[O-],1%,0%,2,0%[46.1 µM],1%,-65*
COc1ccc(-n2c(SC3CCOC3=O)nc3ccccc3c2=O)cc1OC (stereo not given),10µM*,3%,0,nt,-15%,13
O=C(NCCO)c1cn(C2CCCN(Cc3cccc(C(F)(F)F)c3)C2)nn1 (stereo not given),-1%,nt,nt,nt,nt,nt
COc1ccc2[nH]c3c(=O)n(Cc4ccc(C(=O)NCC5CCCO5)cc4)c(=S)[nH]c3c2c1 (stereo not given),3%,8%,-1,-9%,-2%,-89*
CCOC(=O)c1ccc(NC(=O)/C=C/c2cccs2)cc1,-2%,0%,1,5%,-20%,-102*
CN(C(=O)c1cncc(Br)c1)c1c(N)n(Cc2ccccc2)c(=O)[nH]c1=O,0%,0%,0,3%,nt,-70*
COc1ccc(Cl)cc1NC(=O)c1c(NCc2cccnc2)sc2c1CCCC2,2%,2%,nt,nt,11%,-22
CCOc1ccc(C(C(=O)NCC2CCCO2)N(C(=O)c2snc(C(N)=O)c2N)c2cccc(F)c2)cc1 (stereo not given),6%,0%,0,1%,13%,-91*
CN1/C(=C/C=C(C#N)C#N)C(C)(C)c2ccccc21,13%,9%,115*,2%,1%,1
N#C/C(=C\c1ccc(C(=O)O)cc1)c1nc2sc3c(c2c(=O)[nH]1)CCCC3,32µM*,5%,301*,4%,-5%,13
O=C(Nc1ccccc1)N1CCC(c2nc(-c3ccc(S(=O)(=O)N4CCOCC4)cc3)no2)CC1,13µM*,1%,1,nt,23%,-5
CCCCCCCC(=O)N/N=C/c1ccc([N+](=O)[O-])o1,6%,3%,0,7%[46.1 µM],-8%,8
Cc1cc(C)cc(NC(=O)CN2CCc3cc4c(cc3C2C)OCCCO4)c1 (stereo not given),2%,1%,-2,-8%,-1%,-62*
CCCCNC(=O)c1ccc(Cn2c(=S)[nH]c3c([nH]c4ccc(OC)cc43)c2=O)cc1,1%,3%,0,-1%[46.1 µM],-24%,-85*
CC(C)(C)Cc1c(-c2ccc(Br)cc2)nc2ccc(Cl)cn12,?,nt,0,nt,nt,-7
O=C1C(Br)=Cc2cccc3cccc1c23,4%,-5%,0,12%,-7%,-69*

# From PubChem BioAssay
